In PubChem BioAssay (NCI) one finds growth data, which are given here for 8 compounds.

Each structure is given as a SMILES string. This is part of a sample that, as a whole, favours compounds with a hit. Of some 83,000 tested, about 20% had one in any assay.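 96-well plates, one dose, 48 hours. Percent growth reported; active if below 10.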 Unmarked numbers belong to inactive results. Activity calls are given as the source filed them.

Common to all, as to test: NCI-60 one-dose screen, 48 h (100 = growth as untreated, 0 = no growth, -100 = all killed)
In one test the test system is HCT-15 colon. The conditions noted are these: 10 µM unless noted.
For the next test, the system named is HT29 colon. The conditions noted are these: 10 µM unless noted.
For a further test, the system named is SNB-75 CNS. The conditions noted are these: 10 µM unless noted.
In the next test the test system is SNB-19 CNS. The conditions noted are these: 10 µM unless noted.
The next test relates to U251 CNS. The conditions noted are these: 10 µM unless noted.
For a further test, the system named is PC-3 prostate. The conditions noted are these: 10 µM unless noted.
The next test deals with SK-MEL-5 melanoma. The conditions noted are these: 10 µM unless noted.
For another test, the system named is UACC-62 melanoma. The conditions noted are these: 10 µM unless noted.
A further test concerns LOX IMVI melanoma. To be noted: 10 µM unless noted.
The test system of another test is SK-MEL-28 melanoma. The conditions noted are these: 10 µM unless noted.
The subject of another test is SK-MEL-2 melanoma. To be noted: 10 µM unless noted.
The test system of a further test is SN12C renal. To be noted: 10 µM unless noted.
Another test deals with UO-31 renal. The conditions noted are these: 10 µM unless noted.
The next test relates to TK-10 renal. The conditions noted are these: 10 µM unless noted.
Another test deals with ACHN renal. The conditions noted are these: 10 µM unless noted.
A further test has as its system CAKI-1 renal. To be noted: 10 µM unless noted.
A further test relates to A498 renal. The conditions noted are these: 10 µM unless noted.
The next test deals with CCRF-CEM leukemia. The conditions noted are these: 10 µM.
The next test concerns MOLT-4 leukemia. To be noted: 10 µM unless noted.

For `c1cc[c]([Bi]([c]2ccccc2)[c]2ccccc2)cc1`, the growth in the test on HCT-15 colon is 103%; in the test on HT29 colon it was 112%; with SNB-75 CNS, 76.9%; in the test with SNB-19 CNS, 102%; in the test on U251 CNS, 99.6%; in the test on PC-3 prostate, 85.2%. Besides, the growth is 97.8% in the test with SK-MEL-5 melanoma; 94.6% with UACC-62 melanoma; 98.6% in the test on LOX IMVI melanoma; 102% in the test on SK-MEL-28 melanoma; 116% with SK-MEL-2 melanoma; 97.1% in the test on SN12C renal. The growth is 84.8% in the test with UO-31 renal; 94.6% with TK-10 renal; 105% with ACHN renal; 88.6% with CAKI-1 renal; 89.3% in the test with A498 renal; 86.5% in the test on CCRF-CEM leukemia. Besides, the growth with MOLT-4 leukemia was 108%.

`CCN(CC)C(=O)C1(C)CCCC2(C)c3cc(OC(C)=O)ccc3CCC12` (stereo not drawn): the growth is 87% in the test with HCT-15 colon; 82.9% in the test with HT29 colon; 80.9% in the test on SNB-75 CNS; 96.5% in the test with SNB-19 CNS; 81.5% in the test with U251 CNS; 76.2% in the test with PC-3 prostate. Also, the growth in the test with SK-MEL-5 melanoma is 67.6%; in the test with UACC-62 melanoma, 73.1%; with LOX IMVI melanoma it was 101%; with SK-MEL-28 melanoma it was 88.5%; with SK-MEL-2 melanoma, 80.3%; with SN12C renal it was 91.7%. The growth was 54.4% in the test on UO-31 renal; 78.1% in the test with TK-10 renal; 80.7% in the test on ACHN renal; 76.8% with CAKI-1 renal; 83.9% with A498 renal; 64.1% in the test on MOLT-4 leukemia.

Turning to `CCC(C)[C@H](NC(=O)Nc1cc(C(F)(F)F)cc(C(F)(F)F)c1)C(=O)N[C@@H](Cc1cn(C)cn1)C(=O)OC` (stereo partly drawn), the growth with HCT-15 colon was -83.2% [100 µM] (active); in the test with HT29 colon, -83.6% [100 µM] (active); in the test on SNB-75 CNS, -100% [100 µM] (active); in the test on SNB-19 CNS, -98.5% [100 µM] (active); with U251 CNS, -98% [100 µM] (active); in the test on PC-3 prostate, -93.7% [100 µM] (active). Further, the growth is -97.9% [100 µM] (active) in the test on SK-MEL-5 melanoma; -98.8% [100 µM] (active) in the test with UACC-62 melanoma; -81.2% [100 µM] (active) in the test with LOX IMVI melanoma; -95.3% [100 µM] (active) with SK-MEL-28 melanoma; -92.4% [100 µM] (active) in the test with SK-MEL-2 melanoma; -82% [100 µM] (active) in the test with SN12C renal. In addition, the growth was -95.3% [100 µM] (active) with UO-31 renal; -98.7% [100 µM] (active) in the test on TK-10 renal; -98.4% [100 µM] (active) in the test with ACHN renal; -99.6% [100 µM] (active) in the test on CAKI-1 renal; -94.4% [100 µM] (active) in the test with A498 renal; -54.9% [100 µM] (active) in the test with MOLT-4 leukemia.

With `COC(=O)[C@H](Cc1cn(C)cn1)NC(=O)[C@@H](NC(=O)Nc1cc(C(F)(F)F)cc(C(F)(F)F)c1)C(C)(C)C`, the growth is 70.5% [100 µM] in the test with HCT-15 colon; -66.9% [100 µM] (active) in the test with HT29 colon; -55.1% [100 µM] (active) with SNB-75 CNS; -91.6% [100 µM] (active) in the test on SNB-19 CNS; -89.9% [100 µM] (active) with U251 CNS; -92.9% [100 µM] (active) in the test on PC-3 prostate. Besides, the growth with SK-MEL-5 melanoma was -67.4% [100 µM] (active); with UACC-62 melanoma, -88.5% [100 µM] (active); in the test with LOX IMVI melanoma, -86.6% [100 µM] (active); in the test on SK-MEL-28 melanoma it was -92.3% [100 µM] (active); in the test on SK-MEL-2 melanoma, -88.7% [100 µM] (active); with SN12C renal it was -91.8% [100 µM] (active). Further, the growth in the test on UO-31 renal is 61.1% [100 µM]; with TK-10 renal, -82% [100 µM] (active); in the test on ACHN renal, 0.692% [100 µM] (active); with CAKI-1 renal it was 55% [100 µM]; in the test on A498 renal, -77% [100 µM] (active); with MOLT-4 leukemia it was -25.7% [100 µM] (active).

As to `CCCCCCCCC(=O)Nc1ccc(O)cc1`, the growth in the test with HCT-15 colon was 94.6%; in the test on HT29 colon, 94.2%; with SNB-75 CNS it was 76.8%; with SNB-19 CNS, 112%; in the test with U251 CNS, 91.4%; in the test with PC-3 prostate it was 83.2%. Besides, the growth in the test with SK-MEL-5 melanoma was 96.7%; in the test on UACC-62 melanoma, 92.1%; with LOX IMVI melanoma it was 84.8%; in the test with SK-MEL-28 melanoma it was 99.7%; in the test on SK-MEL-2 melanoma, 93%; with SN12C renal, 94.3%. For the same compound, the growth in the test with UO-31 renal was 61.9%; in the test on TK-10 renal, 87.1%; in the test on ACHN renal it was 79.2%; in the test with CAKI-1 renal, 93.9%; in the test on A498 renal, 102%; in the test with MOLT-4 leukemia it was 57.9%.

Regarding `CC(C)(CNC1CCCCC1)OC(=O)c1ccccc1`, the growth is 97.7% in the test on HCT-15 colon; 95.5% in the test with HT29 colon; 105% with SNB-75 CNS; 103% with SNB-19 CNS; 100% with U251 CNS; 91.6% in the test on PC-3 prostate. The growth in the test on SK-MEL-5 melanoma was 97.7%; in the test with UACC-62 melanoma it was 106%; in the test with LOX IMVI melanoma, 96.7%; with SK-MEL-28 melanoma, 114%; in the test on SK-MEL-2 melanoma it was 116%; with SN12C renal it was 95.1%. Also, the growth was 77.2% with UO-31 renal; 104% in the test with TK-10 renal; 108% in the test with ACHN renal; 102% in the test on CAKI-1 renal; 103% in the test with A498 renal; 84.7% in the test with CCRF-CEM leukemia. Further, the growth with MOLT-4 leukemia was 93.8%.

Turning to `O=C(O)CS(=O)c1ccc(Cl)cc1` (stereo not drawn), the growth was 95.9% in the test on HCT-15 colon; 105% with HT29 colon; 103% with SNB-75 CNS; 104% in the test on SNB-19 CNS; 99.7% in the test with U251 CNS; 110% in the test with PC-3 prostate. For the same compound, the growth was 102% in the test with SK-MEL-5 melanoma; 111% in the test on UACC-62 melanoma; 91% in the test on LOX IMVI melanoma; 105% with SK-MEL-28 melanoma; 114% in the test with SK-MEL-2 melanoma; 104% in the test with SN12C renal. For the same compound, the growth in the test with UO-31 renal was 102%; with TK-10 renal, 96.1%; in the test with ACHN renal, 95.2%; with CAKI-1 renal, 115%; in the test on A498 renal, 91.9%; with CCRF-CEM leukemia, 98.5%. Also, the growth in the test with MOLT-4 leukemia is 90.5%.

For `CCN(CC)CCCNc1c2ccc(Cl)cc2nc2ccc(OC)cc12`, the growth was 1.74% (active) with HCT-15 colon; -15.4% (active) in the test on HT29 colon; -44.9% (active) in the test on SNB-75 CNS; 10.2% in the test on SNB-19 CNS; -14.9% (active) with U251 CNS; -34.6% (active) in the test on PC-3 prostate. Further, the growth is -96.3% (active) in the test on SK-MEL-5 melanoma; 50.3% with UACC-62 melanoma; -43.1% (active) with LOX IMVI melanoma; -72.3% (active) in the test with SK-MEL-28 melanoma; -3.63% (active) in the test on SK-MEL-2 melanoma; 10.7% in the test with SN12C renal. Moreover, the growth with UO-31 renal is -69.2% (active); in the test on TK-10 renal, -4.36% (active); with ACHN renal it was 1.29% (active); with CAKI-1 renal, 4.67% (active); with A498 renal it was -62.2% (active); in the test with CCRF-CEM leukemia it was -10.1% (active). In the test on MOLT-4 leukemia, the growth is -20.8% (active).
